{"source": "the supplement of paper PMC10941209", "note": "Unmarked numbers belong to inactive results."}
{"tested_on": "Toxoplasma gondii RH 2F1 tachyzoites (intracellular in HFF)", "assay": "parasite survival relative to DMSO control; higher = less antiparasitic activity, active = 20 or less", "settings": "1 µM; 72 h", "summary_of_the_method": "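Toxoplasma gondii RH-2F1 tachyzoites expressing β-galactosidase (5 × 10^3 per well) were used to infect HFF cells at 5 × 10^3 cells/well in 96-well plates for 3 h in D2 medium. Cells then received compound at 1 μM for 72 h at 37°C in 5% CO2, were lysed for 15 min, and were given CPRG, with absorbance at 570 nm read after 30 min. Survival denotes this signal as a percentage of DMSO-treated infected controls. Each value reflects 2 or more biological replicates.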"}
{"molecule": "NC(=O)c1nccn([C@@H]2O[C@H](CO)[C@@H](O)[C@H]2O)c1=O", "parasite survival": "59.3%"}
{"molecule": "CCCCN1C[C@H](O)[C@@H](O)[C@H](O)[C@H]1CO", "parasite survival": "61.5%"}
{"molecule": "COc1ccc(NC(=O)c2cc3ccccn3n2)cc1", "parasite survival": "44.5%"}
{"molecule": "O=C(O)c1sccc1S(=O)(=O)n1ccc2cc(Br)ccc21", "parasite survival": "66.8%"}
{"molecule": "CCC[C@@H]1C[C@@H](C(=O)N[C@@H]([C@H]2O[C@H](SC)[C@H](O)[C@@H](O)[C@H]2O)[C@H](C)Cl)N(C)C1", "parasite survival": "16.1% (active)"}
{"molecule": "O=C(NCc1ccc(F)cc1)c1c(O)c2ncccc2[nH]c1=O", "parasite survival": "75.5%"}
{"molecule": "CC(C)c1cc2c(cc1S(=O)(=O)O)[C@@]1(C)CCC[C@@](C)(C(=O)O)[C@@H]1CC2", "parasite survival": "74.6%"}
{"molecule": "O=C(O)c1ccccc1Sc1ncnc2sc3c(c12)CCC3", "parasite survival": "44.2%"}
{"molecule": "COc1ccc2nc(-c3ccccc3)cc(O)c2c1", "parasite survival": "6.87% (active)"}
{"molecule": "O=C1CCC(N2C(=O)c3ccccc3C2=O)C(=O)N1", "note": "(centres undefined)", "parasite survival": "58.1%"}
{"molecule": "O=C(CCCC(F)(F)F)N1CCC(c2nc(-c3nccs3)no2)CC1", "parasite survival": "68%"}
{"molecule": "COc1ccc2c(c1)cc(CNC(=O)c1cc3ccccc3o1)n2CC(=O)O", "parasite survival": "64.2%"}
{"molecule": "Cc1ccc(Oc2ccccc2-c2csc(N=C3NCCCN3)n2)c(C)c1", "parasite survival": "30.1%"}
{"molecule": "O=C(NC12CC3CC(CC(C3)C1)C2)c1cc2ccccc2[nH]1", "parasite survival": "14.7% (active)"}
{"molecule": "Cc1cc(CCCOc2c(C)cc(-c3noc(C(F)(F)F)n3)cc2C)on1", "parasite survival": "67.2%"}
{"molecule": "Nc1nc(-c2ccccc2)nc2[nH]nc(Nc3ccc(C(F)(F)F)cc3)c12", "parasite survival": "35.1%"}
{"molecule": "C[Si]1(C)CCN(Cc2cc(-c3ccc(Cl)cc3)n(-c3ccc(Cl)cc3)n2)CC1", "parasite survival": "13.7% (active)"}
{"molecule": "CCNC(=O)Nc1cn2c(-c3ncc(CC)cn3)cc(-c3cccnc3)cc2n1", "parasite survival": "34.6%"}
{"molecule": "CCCCCCCc1[nH]c2ccccc2c(=O)c1O", "parasite survival": "49%"}
{"molecule": "COc1ccc(SC(=O)N[C@H](CCC(=O)O)C(=O)O)cc1", "parasite survival": "56.2%"}
{"molecule": "O=C(Nc1nnc(-c2ccc(Cl)cc2)o1)c1ccc(F)cc1", "parasite survival": "41.1%"}
{"molecule": "Clc1cc2nc(C3CCNCC3)n(Cc3ccc(CNCCc4c[nH]cn4)cc3)c2cc1Cl", "parasite survival": "66.5%"}
{"molecule": "CC(C)=CCC/C(C)=C/CNCCNC1C2CC3CC(C2)CC1C3", "note": "(centres undefined)", "parasite survival": "8.85% (active)"}
{"molecule": "Cc1ccc(C)c(OCCCCCCN2C[C@H](O)[C@@H](O)[C@H](O)[C@H]2CO)c1", "parasite survival": "62.8%"}
{"molecule": "CCOc1noc2cc(OCCC3CCN(c4ccc(C)nn4)CC3)ccc12", "parasite survival": "45%"}
{"molecule": "O=[N+]([O-])c1cn(Cc2nc(O)nc(O)c2Br)cn1", "parasite survival": "58.1%"}
{"molecule": "CC#C[C@]1(O)CC[C@H]2[C@@H]3CCC4=CC(=O)CCC4=C3[C@@H](c3ccc(N(C)C)cc3)C[C@@]21C", "parasite survival": "45.7%"}
{"molecule": "CONC(=N)c1ccc(-c2ccc(-c3ccc(C(=N)NOC)cc3)o2)cc1", "parasite survival": "49.7%"}
{"molecule": "COc1ccc(SCC(=O)N2c3ccccc3Sc3ccccc32)cc1", "parasite survival": "47.4%"}
{"molecule": "CCc1cc(Cc2cnc(N)nc2N)cc2c1N(C)CCC2C", "note": "(centres undefined)", "parasite survival": "45.2%"}
{"molecule": "CC(C)CCN1C(=O)C(C2=NS(=O)(=O)c3cc(NS(C)(=O)=O)ccc3N2)=C(O)[C@@H]2[C@H]3CC[C@H](C3)[C@@H]21", "parasite survival": "72.3%"}
{"molecule": "CCc1c(O)nc2ccc(F)cc2c1OCC1CCC1", "parasite survival": "41%"}
{"molecule": "Cc1cc(C2CCCCC2)n(O)c(=O)c1", "parasite survival": "15.8% (active)"}
{"molecule": "COc1cc(Cc2cnc(N)nc2N)cc(OC)c1OC", "parasite survival": "52.6%"}
{"molecule": "CN1CCN(c2ccc3[nH]c(-c4ccc5[nH]c(-c6ccc(O)cc6)nc5c4)nc3c2)CC1", "parasite survival": "35.3%"}
{"molecule": "CCc1nc(N)nc(N)c1C#CC(C)c1cc(OC)cc(-c2ccncc2)c1", "note": "(centres undefined)", "parasite survival": "4.08% (active)"}
{"molecule": "CN(C)CC(=O)Nc1ccc2[nH]c(=O)c3ccccc3c2c1", "parasite survival": "55.3%"}
{"molecule": "CC(C)(C)c1cc(C(=O)/C(C#N)=N/Nc2cccc(Cl)c2)no1", "parasite survival": "37.6%"}
{"molecule": "CCCc1ccc(-c2cc3cn([C@H]4C[C@H](O)[C@@H](CO)O4)c(=O)nc3o2)cc1", "parasite survival": "61.6%"}
